# The supplement of paper PMC8728848
# Many of the other results were omitted from the sample, so the strongest signals are more common in it than they were.
# B1: AT1G15820(NC) (Arabidopsis thaliana) (protein)
# chain: MAMAVSGAVLSGLGSSFLTGGKRGATALASGVGDAIAPFSFGSLLGTQLLLMGWVESKRWVDFFNPDSQSVEWATPWSKTAENFANYTGDQGYPGGRFFDPLGLAGKNRDGVYEPDFEKLERLKLAEIKHSRLAMVAMLIFYFEAGQGKTPLGALGL
# Tests used:
# Assay in all cases: glycan array binding signal (z-score within array); higher = stronger binding
# Conditions in all cases: glycan notation: IUPAC condensed, linker removed
# Fuc(a1-2)Gal = molecular target: Fuc(a1-2)Gal
# In short: (§1)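 From the Consortium for Functional Glycomics database, 3228 arrays were curated, keeping only those whose protein sequence was available. Binding is given as a within-array Z-score averaged across arrays sharing a protein sequence and across linkers. Negative Z-scores can be read as non-binding.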
# [1] = molecular target: Fuc(a1-2)Gal(b1-3)GlcNAc(b1-2)Man(a1-3)[Fuc(a1-2)Gal(b1-3)GlcNAc(b1-2)Man(a1-6)]Man(b1-4)GlcNAc(b1-4)[Fuc(a1-6)]GlcNAc
# In short: as §1
# [2] = molecular target: Fuc(a1-2)Gal(b1-3)GlcNAc(b1-3)[Neu5Ac(a2-6)Gal(b1-4)GlcNAc(b1-6)]Gal(b1-4)Glc
# In short: as §1
# [3] = molecular target: Fuc(a1-2)Gal(b1-3)GlcNAc6S
# In short: as §1
# [4] = molecular target: Fuc(a1-2)Gal(b1-3)[Fuc(a1-4)]GlcNAc
# In short: as §1
# [5] = molecular target: Fuc(a1-2)Gal(b1-4)GlcNAc(b1-2)Man
# In short: as §1
# [6] = molecular target: Fuc(a1-2)Gal(b1-4)GlcNAc(b1-3)Gal(b1-4)GlcNAc(b1-3)Gal(b1-4)GlcNAc
# In short: as §1
# [7] = molecular target: Fuc(a1-2)Gal(b1-4)[Fuc(a1-3)]GlcNAc(b1-2)[Fuc(a1-2)Gal(b1-4)[Fuc(a1-3)]GlcNAc(b1-4)]Man(a1-3)[Fuc(a1-2)Gal(b1-4)[Fuc(a1-3)]GlcNAc(b1-2)Man(a1-6)]Man(b1-4)GlcNAc(b1-4)GlcNAc
# In short: as §1
# [8] = molecular target: Fuc(a1-2)[Gal(a1-3)]Gal(b1-3)GalNAc
# In short: as §1
# [9] = molecular target: Fuc(a1-2)[Gal(a1-3)]Gal(b1-3)GlcNAc
# In short: as §1
# [10] = molecular target: Fuc(a1-2)[Gal(a1-3)]Gal(b1-4)Glc
# In short: as §1
# [11] = molecular target: Fuc(a1-2)[GalNAc(a1-3)]Gal(b1-4)GlcNAc(b1-6)GalNAc
# In short: as §1
# [12] = molecular target: Fuc(a1-2)[GalNAc(a1-3)]Gal(b1-4)[Fuc(a1-3)]GlcNAc(b1-3)GalNAc
# In short: as §1
# [13] = molecular target: Fuc(a1-3)[Gal3S(b1-4)]Glc
# In short: as §1
# Gal(a1-3)Gal(b1-4)GlcNAc = molecular target: Gal(a1-3)Gal(b1-4)GlcNAc
# In short: as §1
# [14] = molecular target: Gal(a1-3)[Gal(a1-4)]Gal(b1-4)GlcNAc
# In short: as §1
# [15] = molecular target: Gal(b1-3)GalNAc(a1-3)[Fuc(a1-2)]Gal(b1-4)GlcNAc
# In short: as §1
# [16] = molecular target: Gal(b1-3)GlcNAc(a1-6)Gal(b1-4)GlcNAc
# In short: as §1
# [17] = molecular target: Gal(b1-3)GlcNAc(b1-3)Gal(b1-4)GlcNAc(b1-6)[Gal(b1-3)GlcNAc(b1-3)]Gal(b1-4)Glc
# In short: as §1
# [18] = molecular target: Gal(b1-3)GlcNAc(b1-3)GalNAc
# In short: as §1
# [19] = molecular target: Gal(b1-3)GlcNAc(b1-6)[Gal(b1-3)]GalNAc
# In short: as §1
# [20] = molecular target: Gal(b1-3)[Fuc(a1-4)]GlcNAc(b1-2)Man
# In short: as §1
# [21] = molecular target: Gal(b1-4)GlcNAc(b1-3)Gal(b1-4)Glc
# In short: as §1
# [22] = molecular target: Gal(b1-4)GlcNAc(b1-3)Gal(b1-4)GlcNAc(b1-3)Gal(b1-4)GlcNAc(b1-3)Gal(b1-4)GlcNAc(b1-2)Man(a1-3)[Gal(b1-4)GlcNAc(b1-3)Gal(b1-4)GlcNAc(b1-3)Gal(b1-4)GlcNAc(b1-3)Gal(b1-4)GlcNAc(b1-2)Man(a1-6)]Man(b1-4)GlcNAc(b1-4)GlcNAc
# In short: as §1
# [23] = molecular target: Gal(b1-4)GlcNAc(b1-3)Gal(b1-4)GlcNAc(b1-3)Gal(b1-4)GlcNAc(b1-3)Gal(b1-4)GlcNAc(b1-3)Gal(b1-4)GlcNAc(b1-2)Man(a1-3)[Gal(b1-4)GlcNAc(b1-3)Gal(b1-4)GlcNAc(b1-3)Gal(b1-4)GlcNAc(b1-3)Gal(b1-4)GlcNAc(b1-3)Gal(b1-4)GlcNAc(b1-2)Man(a1-6)]Man(b1-4)GlcNAc(b1-4)GlcNAc
# In short: as §1
# [24] = molecular target: Gal(b1-4)GlcNAc(b1-3)Gal(b1-4)GlcNAc(b1-3)[Gal(b1-4)GlcNAc(b1-3)Gal(b1-4)GlcNAc(b1-6)]GalNAc
# In short: as §1
# GalNAc(b1-3)GlcNAc = molecular target: GalNAc(b1-3)GlcNAc
# In short: as §1
# GalNAc(b1-4)GlcNAc = molecular target: GalNAc(b1-4)GlcNAc
# In short: as §1
# [25] = molecular target: GalNAc(b1-4)GlcNAc(b1-2)Man
# In short: as §1
# [26] = molecular target: GlcNAc(a1-4)Gal(b1-4)GlcNAc(b1-3)Gal(b1-4)GlcNAc(b1-3)Gal(b1-4)GlcNAc
# In short: as §1
binder,measurement,setting,value
B1,glycan array binding signal (z-score),Fuc(a1-2)Gal,4.29
same,glycan array binding signal (z-score),[1],3.01
same,glycan array binding signal (z-score),[2],-0.346
same,glycan array binding signal (z-score),[3],-0.5
same,glycan array binding signal (z-score),[4],-0.307
same,glycan array binding signal (z-score),[5],0.457
same,glycan array binding signal (z-score),[6],-0.439
same,glycan array binding signal (z-score),[7],-0.506
same,glycan array binding signal (z-score),[8],0.211
same,glycan array binding signal (z-score),[9],-0.395
same,glycan array binding signal (z-score),[10],-0.243
same,glycan array binding signal (z-score),[11],-0.49
same,glycan array binding signal (z-score),[12],4.75
same,glycan array binding signal (z-score),[13],-0.315
same,glycan array binding signal (z-score),Gal(a1-3)Gal(b1-4)GlcNAc,-0.211
same,glycan array binding signal (z-score),[14],4.55
same,glycan array binding signal (z-score),[15],-0.432
same,glycan array binding signal (z-score),[16],-0.36
same,glycan array binding signal (z-score),[17],5.77
same,glycan array binding signal (z-score),[18],-0.541
same,glycan array binding signal (z-score),[19],-0.208
same,glycan array binding signal (z-score),[20],-0.282
same,glycan array binding signal (z-score),[21],3.65
same,glycan array binding signal (z-score),[22],0.202
same,glycan array binding signal (z-score),[23],0.01
same,glycan array binding signal (z-score),[24],4.39
same,glycan array binding signal (z-score),GalNAc(b1-3)GlcNAc,-0.221
same,glycan array binding signal (z-score),GalNAc(b1-4)GlcNAc,7.2
same,glycan array binding signal (z-score),[25],-0.306
same,glycan array binding signal (z-score),[26],-0.156
